Test results reported in PubChem BioAssay (NCATS).
Values joined by “and” are separate entries in the source; they are usually repeats but may differ in a detail not shown here. Equal values may be shown once. Records with an inconclusive call do not appear. Where a call stands in place of a potency, no number is given. Unmarked numbers belong to inactive results. Active and inactive are the calls of the source. Calls follow the shape of the dose curve; as a rule, active = well fitted curve in the direction sought with a large enough effect; inconclusive = small, poorly fitted or top-dose-only effect, or another doubt; inactive = no such curve, though single readings can be large; an effect the other way counts as inactive or inconclusive.

Key:
[1] = biological target: Cellular tumor antigen p53 (Homo sapiens) (UniProt P04637); assay: Primary qHTS for small molecule compounds that upregulate eGFP-tagged delta133p53alpha (in N-terminal) cells. (AID 2060322); conditions: NCI-H358 eGFP-delta133p53alpha fluorescence, 24 h; activation: stronger effect = higher value; also: nearly all actives have a fitted effect of over 75% in size; also: potency is read from the fitted curve at half-maximal effect;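 as to activation: cells pre-induced with doxycycline then dosed without doxycycline; series mostly up to about 56 µM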
Cellular tumor antigen p53 (Homo sapiens), sequence (P04637 whole entry, looked up): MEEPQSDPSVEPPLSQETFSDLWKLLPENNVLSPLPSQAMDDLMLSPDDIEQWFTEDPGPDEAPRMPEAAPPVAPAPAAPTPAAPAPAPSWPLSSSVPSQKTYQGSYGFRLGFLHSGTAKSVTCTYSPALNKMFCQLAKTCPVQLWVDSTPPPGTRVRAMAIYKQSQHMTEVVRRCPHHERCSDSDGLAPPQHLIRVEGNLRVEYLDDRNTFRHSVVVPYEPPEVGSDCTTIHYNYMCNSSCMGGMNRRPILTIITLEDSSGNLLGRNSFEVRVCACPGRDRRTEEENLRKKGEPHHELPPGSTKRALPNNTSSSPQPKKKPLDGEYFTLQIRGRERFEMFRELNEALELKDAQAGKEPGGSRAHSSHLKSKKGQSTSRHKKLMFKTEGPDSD
Outline: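 NCI-H358 cells pre-induced 24 h with 10 ng/ml doxycycline for eGFP-delta133p53alpha, plated dox-free and exposed 24 h at 37C to titrated compounds. Fixed, Hoechst-stained; gated GFP peak intensity by laser scanning cytometry, normalized to DMSO (0%) and 57.5 uM 5-azacytidine (100%).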

[2] = biological target: Aldehyde dehydrogenase, mitochondrial (Homo sapiens) (UniProt P05091); assay: qHTS for Inhibitors of the Aldehyde Dehydrogenase Family (ALDH2) Primary screen (AID 2061308); also: nearly all actives have a fitted effect of over 55% in size
[3] = biological target: Retinaldehyde dehydrogenase 3 (Homo sapiens) (UniProt P47895); assay: qHTS for Inhibitors of the Aldehyde Dehydrogenase Family (ALDH1A3) Validation screen (AID 2061312); also: nearly all actives have a fitted effect of over 45% in size; also: potency is read from the fitted curve at half-maximal effect
[4] = biological target: Retinaldehyde dehydrogenase 3 (Homo sapiens) (UniProt P47895); assay: qHTS for Inhibitors of the Aldehyde Dehydrogenase Family (ALDH1A3) Primary screen (AID 2061315)

| SMILES | activation [1] | Potency [2] | Potency [3] | Potency [4] | Potency [1] |
| --- | --- | --- | --- | --- | --- |
| CN1CC2CN(c3ccc4oc5ccccc5c(=O)c4c3)CC2C1 (stereo not drawn) | 0.955% | inactive | inactive | inactive |  |
| C(#Cc1cccc(CN2CCOCC2)c1)CCN1CCCCC1 | -4.3% | inactive | 20 µM (active) | inactive |  |
| CN1CCC(Nc2nc(Nc3ccc(Oc4ccccc4)cc3)c3c(=O)[nH]cc(Br)c3n2)CC1 |  | inactive | inactive | inactive | 10.7 µM (active) |
| CC1(C)CC(NC(=O)C(=O)Nc2ccc(Cl)cc2)CC(C)(C)N1 | 8.11% | inactive | inactive | inactive |  |
| Cc1ccc(Cl)cc1N(CC(=O)Nc1c(F)cccc1F)S(C)(=O)=O | 0.955% | inactive | inactive | inactive |  |
| CC(C)c1nc(-c2ccc(NC(=O)Nc3cccc(C(F)(F)F)c3)c3ccccc23)c2c(N)nccn12 |  | inactive | inactive | inactive | 26.9 µM (active) |
| CC(C)(C)c1cc(Br)cc([C@H](CC(=O)O)NC(=O)CNC(=O)c2cc(O)cc(NC3=NCC(O)CN3)c2)c1 (stereo partly drawn) | -5.25% | inactive | inactive | inactive |  |
| O=C(O)CC1CCC(c2ccc(-c3ccc4nc(C(=O)NCc5ccc(OC(F)(F)F)cc5)cn4c3)cc2)CC1 (stereo not drawn) | 9.07% | inactive | inactive | inactive |  |
| COc1ccc2[nH]c3c(-c4cccc5ccccc45)nccc3c2c1 |  | inactive | inactive | inactive | 26.9 µM (active) |
| Oc1ccccc1-c1cc(-c2ccccc2F)[nH]n1 | -12.9% | inactive | inactive | inactive |  |
| CCCC1(c2ccccc2)NC(=O)N(CC(=O)N(C)Cc2c(F)cccc2Cl)C1=O (stereo not drawn) | 4.3% | inactive | inactive | inactive |  |
| COc1cc(Br)c(S(=O)(=O)Nc2ccc(C(F)(F)F)c(O[C@@H]3CCN(C)C3)c2)cc1OC | 12.4% | inactive | inactive | inactive |  |
| NS(=O)(=O)c1ccc(NC(=O)Nc2ccc(F)cc2)cc1 | -7.64% | inactive | inactive | inactive |  |
| CCC(C)n1cc(C)c2c(C(=O)NCc3c(C)cc(C)[nH]c3=O)cc(-c3ccc(N4CCNCC4)nc3)cc21 (stereo not drawn) | -3.34% | inactive | inactive | inactive |  |
| CCC1(O)CC2c3cc(OC)c(OC)cc3CCN2CC1CC(C)C (stereo not drawn) | 3.82% | inactive | inactive | inactive |  |
| CN1CCC(c2c[nH]c3ccc(NC(=O)c4ccc(F)cc4)cc23)CC1 | -11% | inactive | inactive | inactive |  |
| CCN1C[C@H](C)n2c(c(O)c3c(=O)n(Cc4ccc(F)c(Cl)c4)nc(C(=O)NC)c32)C1=O | -11.2% and 13.4% and -6.68% | inactive | inactive | inactive |  |
| O=C(COc1ccc(Cl)cc1)NC1CCC(NC(=O)COc2ccc(Cl)cc2)CC1 (stereo not drawn) | -5.25% | inactive | inactive | inactive |  |
| CC(C)NC(=O)c1ccc(C#Cc2ccncc2)cn1 | 14.8% | inactive | inactive | inactive |  |
| CCNC(=O)c1noc(-c2cc(Cl)c(O)cc2O)c1-c1ccc(OC)cc1 | -6.68% | inactive | inactive | inactive |  |
| CNC(=O)c1ccc2cc([C@@]3(O)CCn4cncc43)ccc2c1 | -9.55% | inactive | inactive | inactive |  |
| CN(C)c1ccnc2sc3c(=O)n(N4CCCCCC4)cnc3c12 | -18.1% | inactive | inactive | inactive |  |
| CN(CC(=O)N(Cc1ccc(C2CCCCC2)cc1)c1ccc(C(=O)O)cc1)S(=O)(=O)c1c(F)c(F)c(F)c(F)c1F |  | inactive | inactive | inactive | 6.75 µM (active) |
| O=[N+]([O-])c1cn2c(n1)OCC(OCc1ccc(OC(F)(F)F)cc1)C2 (stereo not drawn) | -10% | inactive | inactive | inactive |  |
| O=C(O)CC1CCC(c2ccc(NC(=O)c3nnc(Nc4ccc(F)c(F)c4)o3)cc2)CC1 (stereo not drawn) | -0.955% | inactive | inactive | inactive |  |
| O=C(O)c1cc(N(Cc2ccc(C3CCCCC3)cc2)C(=O)c2ccc(Oc3ccccc3)cc2)ccc1O | -2.86% | inactive | inactive | inactive |  |
| Cc1oc(S(=O)(=O)N2CCCCC2)cc1NC(=O)Nc1ccccc1 | 0.955% | inactive | inactive | inactive |  |
